Data on 40 molecules can be found in PubChem BioAssay (NCI).

Values joined by “and” are separate entries in the source; they are usually repeats but may differ in a detail not shown here. Equal entries are not always repeated. This is part of a sample that, as a whole, favours compounds with a hit. Of some 83,000 tested, about 20% had one in any assay.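 Activity criterion: percent growth below 10, measured after cells in 96-well plates were exposed to a single compound concentration for 48 hours.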 Active and inactive are the calls of the source.

This experiment has as its system MDA-MB-468 breast. As to the kind of experiment: NCI-60 one-dose screen, 48 h (100 = growth as untreated, 0 = no growth, -100 = all killed). As to conditions: 10 µM unless noted.
Consider `O=C(CSc1nnc(-c2ccc(NC(=O)c3cccnc3)cc2)o1)Nc1cccc(Br)c1`, for which the growth was 97.3% (inactive).

For the molecule `C=C1C(=O)O[C@H]2[C@H]1CC/C(COC(=O)c1cc3cc(F)ccc3[nH]1)=C\CC[C@@]1(C)O[C@@H]21`, the growth was -63.2% (active). Turning to `Cc1ccc(C(F)(F)F)cc1N1CCN(C(=O)[C@H]2C[C@H]2c2ccc(C(F)(F)F)nc2)CC1`, the growth is 65.6% (inactive). Turning to `COc1cc(Nc2cc(O)c3c(=O)cc(-c4ccccc4)oc3c2)cc(OC)c1`, the growth was 11.7% (inactive). For the molecule `COc1ccc(NC(=O)c2sc3nc(C)c(C(C)=O)cc3c2N)cc1`, the growth was 91.8% (inactive). The result for `O=C(N/N=C/[C@@H](O)[C@H](O)[C@H](O)CO)c1ccc(NC(=O)c2cccnc2)cc1` reads 101% (inactive); that for `CNc1ccccc1C(N)=O`, 105% (inactive); that for `CCOC(=O)c1c(C)c2c(n1Cc1ccccc1)CSc1cc(C#N)c(=O)[nH]c1-2`, 80.3% [100 µM] (inactive). Take `N#CC1c2ccccc2C=CN1C(=O)c1ccccc1` (stereo not given): the growth is 108% (inactive) and 96.5% (inactive). For the molecule `Cc1ccc(OC(=O)c2ccc(Cl)cc2)cc1`, the growth was 105% (inactive).

With `COc1ccc(C(=O)c2no[n+]([O-])c2C(=O)c2ccc(OC)cc2)cc1`, the growth was -88.4% (active).

`CCCCCCCCCCCCCCC(C(=O)OCC)C(=O)OCC`: the growth is 95.9% (inactive). For `Cc1nc2n(c(=O)c1CCN1CCC(c3noc4cc(F)ccc34)CC1)CCC[C@@H]2O`, the growth is 100% (inactive). In the case of `Cc1ccc(S(=O)(=O)N2CCc3ccccc3CC2)cc1`, the growth was -4.8% (active). The result for `O=C(Nc1ncc(Cc2cccc(C(F)(F)F)c2)s1)c1ccc(-n2cnnn2)cc1` reads 16.7% (inactive). Regarding `CCCCCCCNc1nc(C=O)ncc1-c1ccc(C(F)(F)F)cc1`, the growth is 103% (inactive). Consider `C=C1C(=O)O[C@H]2[C@H]1CC/C(COC(=O)NCCc1c[nH]c3ccc(OC)cc13)=C\CC[C@@]1(C)O[C@@H]21`, for which the growth is -44.9% (active). As for `O=C(O)C1C(c2ccccc2)c2ccccc2C(O)C1CO` (stereo not given), the figure is 117% (inactive); as for `COc1ccc(-n2c(C)nc3c(c(C)nn3-c3ccccc3)c2=O)cc1`, -15.7% (active); as for `CS(=O)CC1=NC(=N)N=C1CS(C)=O` (stereo not given), 88.5% (inactive).

On to `COc1ccc(C2=CC(c3ccc(Oc4ccnc5cc(Cl)ccc45)c(OC)c3)c3c(nc(OC)[nH]c3=O)N2)cc1` (stereo not given), for which the growth is 61.4% (inactive).

For the molecule `N#Cc1c(NC(=O)c2ccccc2C(F)(F)F)sc2c1CCC(=O)C2`, the growth is -0.286% (active). As for `N#Cc1cccc(-c2c(-c3ccc4ccccc4c3)oc3ccccc3c2=O)c1`, the figure is 3.16% (active); as for `O=c1[nH]c(=O)n(C2CC(O)C(CO)O2)cc1C(F)(F)F` (stereo not given), 62.7% (inactive).

For the molecule `COc1cccc(-c2nc3sccn3c2-c2cccc(S(C)(=O)=O)c2)c1`, the growth is 89.1% (inactive). The result for `CC(=O)CC(=O)OC/C=C(/C)CCC=C(C)C` reads 97.6% (inactive); that for `COc1ccc(Nc2nccc(Nc3ccc4[nH]ncc4c3)n2)cc1`, 44% (inactive); that for `O=C1/C(=C/c2ccccc2Cl)CCc2ccccc21`, 101% (inactive). As to `O=C1OC(c2ccc(-c3ccccc3)cc2)=C/C1=C/c1c(Cl)cccc1Cl`, the growth is 90.8% (inactive). Consider `N#CC1=C(N)Oc2c(c(N)nn2-c2ccccc2)C1c1ccc(Cl)cc1Cl` (stereo not given), for which the growth was 129% (inactive). Turning to `C[C@@H]1C(=O)[C@@H]2C[C@@H](O)[C@@H](O)C[C@]2(C)[C@H]2CC[C@@]3(C)C(=C12)CC[C@@H]3[C@@](C)(O)[C@H](O)CCC(C)(C)O`, the growth is 103% (inactive).

For `Cc1cccc(C)c1NC(=S)/N=C\c1c(O)[nH]c(=O)[nH]c1=O`, the growth was 114% (inactive). In the case of `C[C@]12CC[C@@H]3c4ccc(O)cc4CC[C@H]3[C@@H]1CC[C@@H]2NS(=O)(=O)c1ccc(C(F)(F)F)cc1`, the growth is 53% (inactive).

`COc1ccc(C2c3sc4c(F)cccc4c3Oc3nc[nH]c(=O)c32)cc1` (stereo not given): the growth is 54.6% (inactive).

`COc1ccc2nc(-c3c(-c4ccccc4)nc4ncccn34)[nH]c2c1`: the growth was 89.4% (inactive). `C=C(C)[C@@H]1CC[C@]2(COC)CC[C@]3(C)[C@H](CC[C@@H]4[C@@]5(C)CCCNC(C)(C)[C@@H]5CC[C@]43C)[C@@H]12`: the growth was -50.5% (active). Regarding `CCCN1CCN(c2ccc3nc(-c4ccc5nc(-c6ccc(C(F)(F)F)cc6)[nH]c5c4)[nH]c3c2)CC1`, the growth is -63.6% (active).

Take `Cc1nccc2c3ccc(OCc4cn(Cc5ccc(Br)cc5)nn4)cc3n(CCCc3ccccc3)c12`: the growth is 93.4% (inactive).

`O=C(C[C@@H](C(=O)NCc1cccc(C(F)(F)F)c1)N1C(=O)[C@@H](N2C(=O)OC[C@@H]2c2ccccc2)[C@H]1/C=C/c1ccccc1)NC1CCN(Cc2ccccc2)CC1`: the growth is -1.25% (active). The result for `CC1(C)CC(=O)C2=C(C1)C(c1ccc(Cl)cc1)n1ncc(C#N)c1N2` (stereo not given) reads 105% (inactive).
